Results on six compounds are retold here after PubChem BioAssay (EPA / NIEHS).

Molecules are shown by their SMILES. Inconclusive results are not listed. The source made the active and inactive calls. The calls were made as follows: active = hit-call score of the fitted dose curve at least 0.9, where 1 is the maximum; inconclusive = response in the unintended direction; inactive = score below 0.9.

Read-out in assay [1]: alkyl and aryl transferase (GSTA2), GSTA2 (gene 2939)
As to the kind of experiment: CLD_GSTA2_6hr: CellzDirect (CLD) Gene Expression Assay for alkyl and aryl transferase (GSTA2) at 6 hours (AID 2283666). In short, it runs like this: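 GSTA2 transcript induction at 6 h, quantified by nuclease protection (qNPA) with chemiluminescent detection, in human liver primary hepatocytes exposed to several compound concentrations with 0.2% DMSO as baseline; phase-contrast morphology annotated apparent cytotoxicity.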

Assay [2] can be described thus: Tanguay_ZF_120hpf_TR_legacy: (Legacy) Oregon State University Tanguay Lab 120 Hour Post-fertilization zebrafish Assay for Touch Response (AID 2283667). The gist of the method: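 Readout is presence or absence of touch response in 120 hpf zebrafish larvae, assessed by brightfield observation after continuous static exposure at 28C. Final vehicle was 0.64% (vol/vol) DMSO.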

Read-out in assay [3]: glucuronosyltransferase (UGT1A1), UGT1A1 (gene 54658)
As to the kind of experiment: CLD_UGT1A1_6hr: CellzDirect (CLD) Gene Expression Assay for glucuronosyltransferase (UGT1A1) at 6 hours (AID 2283672). In short, it runs like this:
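UGT1A1 mRNA induction, read by quantitative nuclease protection assay, 6 h after dosing primary human hepatocytes (two donors, 0.2% DMSO vehicle). Gain of signal fitted relative to vehicle.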

Read-out in assay [4]: xenobiotic metabolism (CYP1A1), CYP1A1 (gene 1543)
As to the kind of experiment: CLD_CYP1A1_24hr: CellzDirect (CLD) Gene Expression Assay for xenobiotic metabolism (CYP1A1) at 24 hours (AID 2283673).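 Also: CYP1A1 mRNA level by quantitative nuclease protection with chemiluminescence.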 In short, it runs like this:
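Transcript levels were read at 24 h by qNPA chemiluminescence in human liver primary cells. Cells got daily fresh dosing at multiple concentrations (vehicle 0.2% DMSO). Induction fitted upward against DMSO; phase-contrast cytotoxicity annotated.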

Read-out in assay [5]: ABC Transporter (ABCB11), ABCB11 (gene 8647)
As to the kind of experiment: CLD_ABCB11_6hr: CellzDirect (CLD) Gene Expression Assay for ABC Transporter (ABCB11) at 6 hours (AID 2283675).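 Also: hits raise ABCB11 mRNA level so AC50 marks induction.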 In short, it runs like this:
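Read-out was ABCB11 mRNA gain of signal by quantitative nuclease protection assay, relative to 0.2% DMSO vehicle, 6 h post-dose. Cells were primary human hepatocytes from two donors, treated across multiple concentrations; phase-contrast cytotoxicity noted yes/no.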

Read-out in assay [6]: Cytochrome P450 3A4 (Homo sapiens) (UniProt P08684)
As to the kind of experiment: CLD_CYP3A4_6hr: CellzDirect (CLD) Gene Expression Assay for xenobiotic metabolism (CYP3A4) at 6 hours (AID 2283680). The gist of the method:
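CYP3A4 mRNA induction, 6 h after dosing of cultured primary human hepatocytes from two donors, read by quantitative nuclease protection (qNPA, chemiluminescence). Vehicle 0.2% DMSO as baseline; morphology-based cytotoxicity annotated yes/no.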

Read-out in assay [7]: xenobiotic metabolism (CYP1A2), CYP1A2 (gene 1544)
As to the kind of experiment: CLD_CYP1A2_24hr: CellzDirect (CLD) Gene Expression Assay for xenobiotic metabolism (CYP1A2) at 24 hours (AID 2283683). In short, it runs like this:
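CYP1A2 mRNA induction measured by quantitative nuclease protection (chemiluminescent) in human primary hepatocytes 24 h after multi-concentration chemical dosing with daily fresh solutions. DMSO (0.2%) baseline; positive-direction fitting; morphology-based cytotoxicity noted.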

Read-out in assay [8]: Cytochrome P450 2B6 (Homo sapiens) (UniProt P20813)
As to the kind of experiment: CLD_CYP2B6_24hr: CellzDirect (CLD) Gene Expression Assay for xenobiotic metabolism (CYP2B6) at 24 hours (AID 2283686). The gist of the method: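 qNPA chemiluminescent measurement of mRNA at 24 hours in human primary hepatocyte cultures from two donor preparations, with daily fresh dosing and 0.2% DMSO vehicle as baseline. Morphology-based cytotoxicity flagged yes/no.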

Read-out in assay [9]: organic anion transporter (SLCO1B1), SLCO1B1 (gene 10599)
As to the kind of experiment: CLD_SLCO1B1_6hr: CellzDirect (CLD) Gene Expression Assay for organic anion transporter (SLCO1B1) at 6 hours (AID 2283668).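 Also: active means mRNA induction above DMSO baseline.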 The gist of the method:
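SLCO1B1 mRNA induction measured 6 h after dosing by quantitative nuclease protection with chemiluminescent read-out, in human primary hepatocyte cultures given chemicals at several concentrations (vehicle 0.2% DMSO). Increase over DMSO baseline fitted; morphology-based cytotoxicity annotated yes/no.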

A short description of assay [10]: CLD_ACTIN_6hr: CellzDirect (CLD) Gene Expression Assay for Baseline Control (Actin) at 6 hours (AID 2283676).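 Also: active means increased actin mRNA relative to DMSO vehicle.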 In short, it runs like this: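 Baseline actin transcript level measured by qNPA (S1 nuclease protection, chemiluminescence) in human hepatocyte cultures 6 h after chemical exposure; 0.2% DMSO vehicle as reference, cytotoxicity noted from morphology.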
Read-out in assay [11]: ABC Transporter (ABCB1), ABCB1 (gene 5243)
As to the kind of experiment: CLD_ABCB1_24hr: CellzDirect (CLD) Gene Expression Assay for ABC Transporter (ABCB1) at 24 hours (AID 2283684). In short, it runs like this:
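ABCB1 mRNA induction versus 0.2% DMSO vehicle was read by qNPA chemiluminescence at 24 h. Cultured human hepatocytes from two donor preparations received daily fresh dosing, and phase-contrast cytotoxicity calls were annotated alongside the data.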

Read-out in assay [12]: Broad substrate specificity ATP-binding cassette transporter ABCG2 (Homo sapiens) (UniProt Q9UNQ0)
As to the kind of experiment: CLD_ABCG2_24hr: CellzDirect (CLD) Gene Expression Assay for ABC Transporter (ABCG2) at 24 hours (AID 2283685). In short, it runs like this:
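ABCG2 mRNA induction, read as gain of chemiluminescent signal over 0.2% DMSO, was measured by quantitative nuclease protection at 24 h. Cultured human liver hepatocytes were given fresh dosing solutions of test chemicals at several concentrations each day.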

Read-out in assay [13]: Cytochrome P450 2C19 (Homo sapiens) (UniProt P33261)
As to the kind of experiment: CLD_CYP2C19_24hr: CellzDirect (CLD) Gene Expression Assay for xenobiotic metabolism (CYP2C19) at 24 hours (AID 2283687).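 Also: activity means mRNA induction above DMSO vehicle baseline.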 In short, it runs like this: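 CYP2C19 mRNA was quantified by qNPA chemiluminescence after 24 h of daily dosing of cultured human primary hepatocytes from two donors; vehicle was 0.2% DMSO, and increases over DMSO baseline were fitted.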

Read-out in assay [14]: organic anion transporter (SLCO1B1), SLCO1B1 (gene 10599)
As to the kind of experiment: CLD_SLCO1B1_24hr: CellzDirect (CLD) Gene Expression Assay for organic anion transporter (SLCO1B1) at 24 hours (AID 2283690). In short, it runs like this: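 SLCO1B1 mRNA induction read at 24 h by quantitative nuclease protection assay (chemiluminescence), analyzed against DMSO baseline. Human hepatocyte cultures from separate donors received fresh dosing solutions daily; vehicle 0.2% DMSO; cytotoxicity flagged by phase-contrast morphology.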

Read-out in assay [15]: sulfotransferase (SULT2A), SULT2A1 (gene 6822)
As to the kind of experiment: CLD_SULT2A_24hr: CellzDirect (CLD) Gene Expression Assay for sulfotransferase (SULT2A) at 24 hours (AID 2283694). The gist of the method: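 mRNA is measured by qNPA: probe hybridisation, S1 nuclease digestion, chemiluminescence, in lysates from human primary hepatocytes harvested 24 h after daily dosing. Vehicle was 0.2% DMSO. Phase-contrast microscopy flagged cytotoxicity (yes/no).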

Read-out in assay [16]: ABC Transporter (ABCB1), ABCB1 (gene 5243)
As to the kind of experiment: CLD_ABCB1_48hr: CellzDirect (CLD) Gene Expression Assay for ABC Transporter (ABCB1) at 48 hours (AID 2283695). The gist of the method: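 ABCB1 mRNA was measured by quantitative nuclease protection assay (chemiluminescence) 48 h after dosing. Human hepatocyte cultures from two separate donors received fresh dosing solutions daily for two days, with 0.2% DMSO as vehicle. Positive-direction fit against DMSO.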

Read-out in assay [17]: Cytochrome P450 2C19 (Homo sapiens) (UniProt P33261)
As to the kind of experiment: CLD_CYP2C19_6hr: CellzDirect (CLD) Gene Expression Assay for xenobiotic metabolism (CYP2C19) at 6 hours (AID 2283678). In short, it runs like this: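 CYP2C19 transcript induction was quantified by quantitative nuclease protection assay with chemiluminescent read-out, 6 h after dosing. Cells were primary human hepatocytes from two donor preparations, given fresh dosing solutions daily in 0.2% DMSO vehicle. Activity was relative to DMSO.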

Chain of Cytochrome P450 3A4 (Homo sapiens) (P08684 whole entry, looked up): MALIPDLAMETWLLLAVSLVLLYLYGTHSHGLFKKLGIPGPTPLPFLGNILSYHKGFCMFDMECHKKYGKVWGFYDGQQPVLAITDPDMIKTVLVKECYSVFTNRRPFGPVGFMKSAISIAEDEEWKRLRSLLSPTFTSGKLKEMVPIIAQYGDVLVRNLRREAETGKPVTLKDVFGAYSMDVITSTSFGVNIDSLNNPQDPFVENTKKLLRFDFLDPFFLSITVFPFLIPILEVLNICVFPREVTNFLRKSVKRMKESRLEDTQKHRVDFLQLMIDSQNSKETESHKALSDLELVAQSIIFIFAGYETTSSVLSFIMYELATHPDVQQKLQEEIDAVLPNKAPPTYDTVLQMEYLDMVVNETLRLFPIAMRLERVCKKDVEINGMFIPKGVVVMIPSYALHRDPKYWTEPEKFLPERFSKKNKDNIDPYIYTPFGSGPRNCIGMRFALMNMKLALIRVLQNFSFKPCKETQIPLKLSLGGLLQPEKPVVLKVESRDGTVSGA
Chain of Cytochrome P450 2C19 (Homo sapiens) (P33261 whole entry, looked up): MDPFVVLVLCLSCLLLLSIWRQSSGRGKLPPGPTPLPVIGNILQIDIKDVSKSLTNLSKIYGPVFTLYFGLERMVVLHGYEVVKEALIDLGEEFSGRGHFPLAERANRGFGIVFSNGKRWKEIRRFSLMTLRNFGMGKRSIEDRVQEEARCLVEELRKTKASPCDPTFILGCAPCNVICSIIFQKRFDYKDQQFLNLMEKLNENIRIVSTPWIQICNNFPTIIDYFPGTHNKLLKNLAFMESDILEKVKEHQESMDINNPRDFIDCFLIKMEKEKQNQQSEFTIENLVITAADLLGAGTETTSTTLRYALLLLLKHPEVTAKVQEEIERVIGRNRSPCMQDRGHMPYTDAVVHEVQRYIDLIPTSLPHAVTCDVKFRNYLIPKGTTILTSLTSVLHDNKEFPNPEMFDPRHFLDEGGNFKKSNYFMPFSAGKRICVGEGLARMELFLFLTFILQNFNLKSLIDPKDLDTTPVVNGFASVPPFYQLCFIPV
Chain of Broad substrate specificity ATP-binding cassette transporter ABCG2 (Homo sapiens) (Q9UNQ0 whole entry, looked up): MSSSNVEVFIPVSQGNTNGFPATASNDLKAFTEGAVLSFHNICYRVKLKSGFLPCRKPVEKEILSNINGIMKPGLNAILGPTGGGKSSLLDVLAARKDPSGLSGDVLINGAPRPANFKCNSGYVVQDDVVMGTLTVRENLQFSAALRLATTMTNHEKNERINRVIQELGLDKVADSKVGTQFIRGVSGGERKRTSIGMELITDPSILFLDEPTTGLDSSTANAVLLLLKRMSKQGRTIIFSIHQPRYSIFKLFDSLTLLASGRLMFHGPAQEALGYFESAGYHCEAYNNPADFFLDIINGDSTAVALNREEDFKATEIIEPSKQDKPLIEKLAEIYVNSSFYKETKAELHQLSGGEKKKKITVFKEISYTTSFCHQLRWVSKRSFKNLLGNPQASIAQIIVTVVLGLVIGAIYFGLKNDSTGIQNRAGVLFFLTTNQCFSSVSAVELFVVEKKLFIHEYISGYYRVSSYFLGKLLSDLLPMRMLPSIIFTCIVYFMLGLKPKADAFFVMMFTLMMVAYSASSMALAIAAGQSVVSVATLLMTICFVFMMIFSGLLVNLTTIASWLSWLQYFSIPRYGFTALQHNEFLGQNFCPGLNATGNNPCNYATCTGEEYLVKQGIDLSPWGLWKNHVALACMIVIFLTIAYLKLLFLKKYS

What is called AC50 is the concentration giving half of the maximal activity seen. As to `CCN(Cc1c(F)cccc1Cl)c1c([N+](=O)[O-])cc(C(F)(F)F)cc1[N+](=O)[O-]`, the outcome in [1], in [2], in assay [3] and in assay [5] was inactive. Also, the AC50 in assay [4] was 786 nM (active); in assay [6] it was 1900 nM (active); in assay [7] it was 418 nM (active); in assay [8] it was 365 nM (active).
Turning to `CCOC(=O)C(C)Oc1ccc(Oc2nc3ccc(Cl)cc3o2)cc1` (stereo not drawn), the call in assay [1], in assay [2], in [9], in [3], in [4] and in [5] was inactive. Further, the call in [10], in assay [7], in assay [11], in [12], in assay [13] and in assay [14] was inactive. For the same compound, the call in [15] and in [16] was inactive.
For the compound `CSC(=O)c1cccc2nnsc12`, the compound was classed as inactive in [1], in [2], in assay [3], in assay [5], in assay [10] and in assay [6]. Also, the compound was classed as inactive in assay [11], in [12], in assay [8], in [13] and in assay [15]. Further, the AC50 in assay [4] and in [7] was 20000 nM (active) each time.
As for `CC1(C)C(C=C(Cl)Cl)C1C(=O)OCc1cccc(Oc2ccccc2)c1` (stereo not drawn), the outcome in assay [1], in assay [9], in assay [3], in assay [4], in assay [5] and in assay [10] was inactive. For the same compound, the compound was classed as inactive in assay [17], in assay [6], in [7], in [11], in [13] and in assay [14]. In assay [16], the call was inactive. Moreover, the AC50 in assay [8] is 7120 nM (active).
For the compound `COC(=O)c1ccccc1S(=O)(=O)NC(=O)Nc1nc(OC(F)F)cc(OC(F)F)n1`, the outcome in assay [1], in assay [9], in [3], in assay [5], in assay [10] and in [17] was inactive. The outcome in assay [11], in [8], in assay [13] and in [15] was inactive. For the same compound, the AC50 in [4] is 56.9 nM (active); in [7], 233 nM (active).
With `CCCCCOC(=O)COc1cc(N2C(=O)C3=C(CCCC3)C2=O)c(F)cc1Cl`, the call in assay [1], in assay [2], in [3], in assay [4], in assay [5] and in assay [17] was inactive. In addition, the compound was called inactive in assay [7], in [11], in assay [8], in [15] and in assay [16]. In assay [6], the AC50 is 3780 nM (active).
